Results taken from PubChem BioAssay AID686979 (National Center for Advancing Translational Sciences (NCATS), 2013).
About 50,000 (12%) of roughly 420,000 compounds were called active. Not shown: some 26% with an inconclusive outcome. The call rests on the fitted dose curve; in most records, active means well fitted inhibition curve with a large enough effect; inconclusive means small, poorly fitted or top-dose-only effect; inactive means flat fitted curve, though single readings scatter. This excerpt belongs to a sample that is enriched for actives.

assay: qHTS for Inhibitors of human tyrosyl-DNA phosphodiesterase 1 (TDP1): qHTS in cells in presence of CPT; settings: chicken DT40 Tdp1-/-;hTDP1 cells + 20 nM CPT, ATP luminescence, 48 h; series mostly up to 46.2 µM; activity change, negative = growth inhibition: at the top concentration; further: nearly all actives have a fitted effect of over 55% in size
How it was run: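 Cell growth measured by CellTiter-Glo luminescence after a minimum 48 h, 37 C compound exposure with 20 nM CPT in Tdp1-knockout DT40 cells stably expressing hTDP1, seeded 400/well; qHTS titration format.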
On the % scale 0 is the no-effect control and ±100 the full control effect; potency means the concentration at half of the fitted maximal effect.

With `Cc1ccc(C)c(N2CCN(C(=O)Cc3c(C(=O)O)c(C)cn3C)CC2)c1` as the compound, how does the “activity change, negative = growth inhibition” value read?
Its value is -19.6% (inactive).

Which “activity change, negative = growth inhibition” value does the source give for `Cc1ccc(C)c(-n2cc(CN3CCN(C(=O)c4ncn[nH]4)CC3)c(-c3ccccc3)n2)c1` here?
The value was -39.7% (inactive).

For `CN1OC[C@@H]2CN(C(=O)c3cccnc3)[C@H](c3ccc(N4CCCCC4)cc3)C[C@@H]21`, which “activity change, negative = growth inhibition” value is on record?
The value was 6.47% (inactive).

With `CC1(C)[C@@H]2CC[C@@]1(C)[C@H](OC(=O)CSC#N)C2` as the compound, how does the “activity change, negative = growth inhibition” value read?
Its value is -22.1% (inactive).

For `O=C(COC(=O)c1ccc(O)cc1O)c1ccc2c(c1)OCCO2`, which “activity change, negative = growth inhibition” value is on record?
Its value is -7.19% (inactive).

With `CCN(CC(=O)NCc1ccc(F)cc1)S(=O)(=O)c1ccc(Cl)s1` as the compound, how does the “activity change, negative = growth inhibition” value read?
The value was -18% (inactive).

With `O=C(NCCCNC(=O)NC1CCCCC1)NC1CCCCC1` as the compound, how does the “activity change, negative = growth inhibition” value read?
The value was -19.5% (inactive).

With `Cc1nnc(SCc2nc3ccccc3nc2C)s1` as the compound, how does the “activity change, negative = growth inhibition” value read?
Its value is -1.33% (inactive).

For `Cc1ccc(S(=O)(=O)N2CCN(C)CC2)cc1`, which “activity change, negative = growth inhibition” value is on record?
The value was 18.1% (inactive).

For `Cc1cccc(C(=O)OCC(=O)Nc2ccc(F)cc2)c1`, which “activity change, negative = growth inhibition” value is on record?
Its value is -20.9% (inactive).

With `CCCOC(=O)c1[nH]c2c(c1C)C(=O)CC(c1cc(OC)c(OC)c(OC)c1)C2` (configuration not stated) as the compound, how does the Potency read?
The Potency was 9.2 µM (active).

For `O=C1/C(=C\c2ccc([N+](=O)[O-])cc2)CS(=O)(=O)C/C1=C/c1ccc([N+](=O)[O-])cc1`, which Potency is on record?
Its Potency is 0.0259 µM (active).

For `CCOC(=O)C1CCCN(C(=O)c2cccc(S(=O)(=O)N3CCOCC3)c2)C1` (configuration not stated), which “activity change, negative = growth inhibition” value is on record?
Its value is -26.6% (inactive).

For `O=C(Nc1ccccc1F)c1ccc(S(=O)(=O)N2CCCCCC2)cc1`, which “activity change, negative = growth inhibition” value is on record?
The value was -28.5% (inactive).

With `Clc1ccc(-c2cccc3nccn23)cc1` as the compound, how does the “activity change, negative = growth inhibition” value read?
Its value is -7.35% (inactive).

With `O=C(c1ccc(F)c(S(=O)(=O)N2CCOCC2)c1)N(CCc1ccccc1)Cc1ccccc1` as the compound, how does the Potency read?
Its Potency is 14.6 µM (active).

With `O=[N+]([O-])c1ccc(C=Nc2ccc(Cl)cc2Cl)s1` as the compound, how does the Potency read?
Its Potency is 6.51 µM (active).

For `COc1ccc(NC(=O)CC2COc3ccccc3O2)c(OC)c1` (configuration not stated), which “activity change, negative = growth inhibition” value is on record?
The value was -21% (inactive).

With `COC(=O)c1c(NC(=O)c2ccccc2F)sc2c1C(C(=O)OC)CC2` (configuration not stated) as the compound, how does the “activity change, negative = growth inhibition” value read?
The value was -29% (inactive).

For `CCOC(=O)c1ccc(NC(=O)Cn2cnc3cc(C)c(C)cc32)cc1`, which Potency is on record?
Its Potency is 1.16 µM (active).

For `CO[C@H]1O[C@@H]2O[C@@]3(C)CC[C@@H]4[C@@H](C)CC[C@@H]([C@H]1C)[C@@]24OO3`, which Potency is on record?
Its Potency is 0.631 µM (active).

With `Cc1cc(C)c(S(=O)(=O)Nc2c(C)n(C)n(-c3ccccc3)c2=O)cc1[N+](=O)[O-]` as the compound, how does the “activity change, negative = growth inhibition” value read?
Its value is -4.05% (inactive).

For `C[N+]1(CC(O)COc2ccccc2)CCN(C(=O)c2ccc([N+](=O)[O-])cc2)CC1` (configuration not stated), which “activity change, negative = growth inhibition” value is on record?
Its value is 6.42% (inactive).

Which “activity change, negative = growth inhibition” value does the source give for `COc1cccc(C(=O)NC(=O)Nc2nc(C)cc(C(F)(F)F)n2)c1` here?
Its value is -1.3% (inactive).

For `COc1ccccc1OCCNC(=O)C(CCSC)NC(=O)COc1ccccc1` (configuration not stated), which “activity change, negative = growth inhibition” value is on record?
The value was -15.4% (inactive).

For `CC(C)CC(N=C1NC(C)(C)Cc2ccccc21)C(=O)O` (configuration not stated), which “activity change, negative = growth inhibition” value is on record?
The value was -1.87% (inactive).

With `CCN(/N=C/c1ccccc1)c1cc(=O)n(C)c(=O)[nH]1` as the compound, how does the “activity change, negative = growth inhibition” value read?
The value was -0.0785% (inactive).

Which “activity change, negative = growth inhibition” value does the source give for `O=C(NCCN1CCOCC1)c1cnn(-c2nccc(-c3cccs3)n2)c1C1CC1` here?
The value was 2.01% (inactive).

Which “activity change, negative = growth inhibition” value does the source give for `O=C(Nc1cccc2ccccc12)N1CCN(Cc2ccc3c(c2)OCO3)CC1` here?
Its value is -19.1% (inactive).

Which “activity change, negative = growth inhibition” value does the source give for `COc1cc(NC(=O)Cn2c(=O)n(Cc3ccco3)c(=O)c3oc4ccccc4c32)cc(OC)c1` here?
Its value is -3.53% (inactive).

For `CC(=O)Nc1ccc(Sc2ccccc2C(=O)N2CCCC2)cn1`, which “activity change, negative = growth inhibition” value is on record?
The value was -23.3% (inactive).

Which “activity change, negative = growth inhibition” value does the source give for `COc1ccccc1N(CC(=O)Nc1c(C)n(C)n(-c2ccccc2)c1=O)S(=O)(=O)c1ccccc1` here?
Its value is -1.58% (inactive).

For `Cc1c(Cl)cccc1NC(=O)C1CCCN(c2ncnc3onc(C)c23)C1` (configuration not stated), which Potency is on record?
The Potency was 8.2 µM (active).

For `COc1cccc(C(=O)Nc2nnc(S(=O)(=O)N(C)c3ccccc3)s2)c1`, which “activity change, negative = growth inhibition” value is on record?
The value was -2.7% (inactive).

For `Cc1ccc(C(=O)NNC(=O)c2ccncc2)cc1S(=O)(=O)N1CCCCC1`, which “activity change, negative = growth inhibition” value is on record?
The value was -14.8% (inactive).

Which “activity change, negative = growth inhibition” value does the source give for `CSCCC(NC(=O)c1ccccc1)C(=O)N1CCCCCCC1` (configuration not stated) here?
The value was 6.01% (inactive).

With `CCOc1ccc(-n2c(O)c(/C=N/Nc3nnc(C)c(=O)[nH]3)c3ccccc3c2=O)cc1` as the compound, how does the Potency read?
The Potency was 0.651 µM (active).

Which Potency does the source give for `CC[n+]1cc(C)ccc1/C=C/c1ccc(N(C)C)cc1` here?
The Potency was 0.0291 µM (active).

With `C[C@@H]1CN([C@H](C)CO)C(=O)CCCn2cc(nn2)CO[C@H]1CN(C)S(=O)(=O)c1ccc(Oc2ccccc2)nc1` as the compound, how does the “activity change, negative = growth inhibition” value read?
Its value is -12.2% (inactive).

With `O=C(COc1coc(CN2CCN(c3ccccc3F)CC2)cc1=O)N1CCc2ccccc21` as the compound, how does the “activity change, negative = growth inhibition” value read?
The value was -16.5% (inactive).

For `CCNc1nc(-c2cc3ccccc3o2)cs1`, which “activity change, negative = growth inhibition” value is on record?
Its value is 6.56% (inactive).

For `CC1C(=O)N(Cc2ccccc2)c2ccccc2N1C(=O)c1ccccc1` (configuration not stated), which Potency is on record?
The Potency was 23.1 µM (active).

For `COc1cc(CN2CCCC(C(=O)c3ccc(SC)cc3)C2)cc(Cl)c1O` (configuration not stated), which Potency is on record?
Its Potency is 11.6 µM (active).

Which “activity change, negative = growth inhibition” value does the source give for `N#C/C(=C\c1cccc(F)c1)c1nc(-c2cc3c(ccc4ccccc43)oc2=O)cs1` here?
The value was -15% (inactive).

For `N#Cc1cc([N+](=O)[O-])ccc1NC(=O)COC(=O)c1cnccn1`, which “activity change, negative = growth inhibition” value is on record?
Its value is -21.5% (inactive).

Which “activity change, negative = growth inhibition” value does the source give for `CCOC(=O)c1cc2c(nc1NC(=S)Nc1ccccc1)CC(C)(CC)OC2` (configuration not stated) here?
The value was 0.397% (inactive).

For `CCOc1ccccc1Nc1ccc2nonc2c1[N+](=O)[O-]`, which “activity change, negative = growth inhibition” value is on record?
The value was -12.2% (inactive).

Which “activity change, negative = growth inhibition” value does the source give for `O=C(N/N=C\c1cc(Br)c(Br)o1)C1COc2ccccc2O1` (configuration not stated) here?
Its value is -8.29% (inactive).

Which “activity change, negative = growth inhibition” value does the source give for `O=C(O)C1CCN1C1CCCCC1` (configuration not stated) here?
Its value is 1.27% (inactive).

Which “activity change, negative = growth inhibition” value does the source give for `Cc1nc2ccccn2c(=O)c1NC(=O)c1c(F)cccc1F` here?
The value was -6.49% (inactive).

Which “activity change, negative = growth inhibition” value does the source give for `CN(C(=O)c1ccc(NC(=O)Cc2cccc(NC(=O)C3CCN(C(=O)c4ccccc4)CC3)c2)cc1)C1CC1` here?
The value was -1.06% (inactive).

Which “activity change, negative = growth inhibition” value does the source give for `CC1(C(=O)NS(=O)(=O)c2ccc3ccccc3c2)CCN1C(=O)C1(c2ccc(Cl)cc2)CCC1` (configuration not stated) here?
The value was -24.2% (inactive).
